HT1080 IDH1KD tx: qHTS for induction of synthetic lethality in tumor cells producing 2HG: qHTS for the HT-1080-IDH1KD cell line; Potency, µM (top dose mostly 46.1 µM), for the others: top-dose activity, negative = toxicity, actives largely listed as cytotoxic; HT-1080 IDH1 knockdown viability, ATP luminescence, 48 h; hit rate 2% among 360,000; AID 686971, 2013;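 further: 0% = DMSO wells and -100% = cell-free medium wells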
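Luminescent ATP read-out (CellTiter-Glo, 10 min at room temperature) after 48 h compound exposure at 37 °C gave viability of IDH1-knockdown HT-1080 cells. Activity was normalised to DMSO and cell-free wells, then fitted as concentration-response curves.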
HT1080NT lethal: qHTS for induction of synthetic lethality in tumor cells producing 2HG: qHTS for the HT-1080-NT fibrosarcoma cell line; HT-1080-NT fibrosarcoma viability, CellTiter-Glo ATP luminescence, 48 h; Potency, µM (series often up to 46.1 µM), for inactives: top-dose activity, negative = less viability, hits mostly cytotoxic; hit rate 1.6% among 360,000;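 further: NT is the 2HG producing partner of a matched IDH1 knockdown line; 0% = DMSO-treated cells and -100% = media-only wells without cells; nearly all actives have a fitted effect of over 55% in size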
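Viability by CellTiter-Glo luminescence after 48 h compound exposure at 37C of HT-1080-NT cells (750/well, RPMI, 5% FBS). % activity scaled between DMSO wells and medium-only wells, then curve-fitted and categorized by curve class.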
DT40 TDP1 CPT: qHTS for Inhibitors of human tyrosyl-DNA phosphodiesterase 1 (TDP1): qHTS in cells in presence of CPT. chicken DT40 Tdp1-/-;hTDP1 cells + 20 nM CPT, ATP luminescence, 48 h. hit rate 12% among 420,000. Potency, µM (highest dose often 46.2 µM), for the others: top-dose activity change, negative = growth inhibition, usual class: inhibitors; further: nearly all actives have a fitted effect of over 55% in size
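Cell growth measured by CellTiter-Glo luminescence after a minimum 48 h, 37 C compound exposure with 20 nM CPT in Tdp1-knockout DT40 cells stably expressing hTDP1, seeded 400/well; qHTS titration format.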
KB-3-1 cytotox: qHTS assay for MDR1-selective chemotherapeutics: Primary screen using the parental adenocarcinoma cell KB-3-1 | Potency, µM (series often up to 46.1 µM), hits mostly cytotoxic | KB-3-1 viability, CellTiter-Glo ATP luminescence, 72 h | hit rate 1.4% among 400,000 | AID 1347075, 2019; further: nearly all actives have a fitted effect of over 60% in size
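Cells are dispensed, compounds pinned in, plates held at 37 °C for 72 h, then CellTiter-Glo is added and luminescence read after 10 minutes. Cell line: parental KB-3-1 in phenol-red-free DMEM, 10% FBS.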
KB-V1 MDR tox: qHTS assay for MDR1-selective chemotherapeutics: Primary screen using the drug-selected MDR subline cells KB-V1 | KB-V1 MDR cells viability, CellTiter-Glo, 72 h | Potency, µM (doses to about 46.1 µM), usual class: cytotoxic | hit rate 3.4% among 400,000 | AID 1347076, 2019; further: nearly all actives have a fitted effect of over 60% in size
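Potencies derive from concentration-effect curves fitted to normalized luminescence (CellTiter-Glo) of KB-V1 cells treated for 72 h at 37 degrees C in phenol-red-free DMEM containing 10% FBS.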
DT40 TDP1 no CPT: qHTS for Inhibitors of human tyrosyl-DNA phosphodiesterase 1 (TDP1): qHTS in cells in absence of CPT. DT40 Tdp1-/- hTDP1 cells, no CPT, ATP luminescence, 48 h. Potency, µM (highest dose often 46.2 µM), for the others: top-dose activity change, negative = growth inhibition, most hits filed as inhibitors. hit rate 15% among 420,000; further: nearly all actives have a fitted effect of over 55% in size
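Camptothecin absent (DMSO only). Human TDP1-complemented DT40 knockout cells, 400 cells/well, 37 °C for minimum 48 hr; ATP measured via CellTiter-Glo, 30 min dark incubation, luminescence.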
Starred values were filed as active, the others as inactive. Sampled rows, rich in hits. Any-hit rate of the full collection: about 19%. The call rests on the fitted dose curve; in most records, active means well fitted curve in the direction sought with a large enough effect; inconclusive means small, poorly fitted or top-dose-only effect, or another doubt; inactive means no such curve, though single readings can be large; an effect the other way counts as inactive or inconclusive. Unless noted, on the % scale 0 is the no-effect control and ±100 the full control effect; potency means the concentration at half of the fitted maximal effect.

Screening CCCSc1nc2c3c(sc2c(=O)[nH]1)CC(C)(CC)OC3 (centres undefined) returned HT1080 IDH1KD tx -17%, HT1080NT lethal 1%, DT40 TDP1 CPT -5%, KB-3-1 cytotox inactive, KB-V1 MDR tox inconclusive and DT40 TDP1 no CPT -12%.
Screening CCCS(=O)(=O)c1ncc(Cl)c(C(=O)Nc2sc3c(c2C(=O)NCC)CCCC3)n1 returned DT40 TDP1 CPT 1µM*, KB-3-1 cytotox inconclusive, KB-V1 MDR tox inactive and DT40 TDP1 no CPT 0.79µM*.
For COc1ccccc1C1N=C(Nc2nc3ccccc3o2)NC2=C1C(=O)CC(C)(C)C2 (centres undefined) the results were DT40 TDP1 CPT inconclusive, KB-3-1 cytotox inactive, KB-V1 MDR tox inconclusive and DT40 TDP1 no CPT inconclusive.
`COC(=O)C1=NN(C(=O)c2ccc(C)cc2)C(O)(c2ccc(Cl)cc2)C1` (centres undefined) gave HT1080 IDH1KD tx 24%, HT1080NT lethal 1%, DT40 TDP1 CPT -11%, KB-3-1 cytotox inactive, KB-V1 MDR tox inactive and DT40 TDP1 no CPT -1%.
`CCN(CCNC(=O)CCCn1nc(C)n2c(cc3sccc32)c1=O)c1ccccc1` gave HT1080 IDH1KD tx 6%, HT1080NT lethal 10%, DT40 TDP1 CPT 15µM*, KB-3-1 cytotox inactive, KB-V1 MDR tox inactive and DT40 TDP1 no CPT 23µM*.
For CCCCC[C@@H](C)N1C[C@H](COCc2ccccc2)Oc2cc(N3CCC[C@H]3CO)ccc2S1(=O)=O the results were HT1080 IDH1KD tx 0%, HT1080NT lethal 1%, DT40 TDP1 CPT 9.2µM*, KB-3-1 cytotox inactive, KB-V1 MDR tox inactive and DT40 TDP1 no CPT 16µM*.
Screening Cc1ccc(-c2c3c(=O)n(C)c(=O)n(C)c3c3cnc4ccccc4n23)cc1 returned DT40 TDP1 CPT -14% and DT40 TDP1 no CPT -14%.
`COc1cccc(N/C(SCc2ccccc2Cl)=C(/C#N)C(=O)NCc2cccs2)c1` gave HT1080 IDH1KD tx 11%, HT1080NT lethal 5%, DT40 TDP1 CPT inconclusive, KB-3-1 cytotox inactive, KB-V1 MDR tox 15µM* and DT40 TDP1 no CPT inconclusive.
`CCc1ccccc1OCc1nc2ccc(S(=O)(=O)N3CCOCC3)cc2[nH]1` gave HT1080 IDH1KD tx -7%, HT1080NT lethal 2%, DT40 TDP1 CPT 23µM*, KB-3-1 cytotox inactive, KB-V1 MDR tox inactive and DT40 TDP1 no CPT inconclusive.
CCc1cccc(NC(=O)C2CCCN(S(=O)(=O)c3cccs3)C2)c1 (centres undefined) was read as HT1080 IDH1KD tx -27%, HT1080NT lethal inconclusive, DT40 TDP1 CPT 16µM*, KB-3-1 cytotox inactive, KB-V1 MDR tox inconclusive and DT40 TDP1 no CPT 13µM*.
For COc1ccccc1CNc1cc(CSc2ccc(Cl)cc2)nc(C)n1 the results were HT1080 IDH1KD tx inconclusive, HT1080NT lethal inconclusive, DT40 TDP1 CPT inconclusive, KB-3-1 cytotox inconclusive, KB-V1 MDR tox 15µM* and DT40 TDP1 no CPT inconclusive.
For CCOc1ccc(S(=O)(=O)N2CCN(C(=S)NCc3ccccc3)CC2)cc1 the results were HT1080 IDH1KD tx -8%, HT1080NT lethal 27%, DT40 TDP1 CPT 21µM*, KB-3-1 cytotox inactive, KB-V1 MDR tox 18µM* and DT40 TDP1 no CPT inconclusive.
`COC(=O)c1cc(-c2cccs2)nn1-c1ccccc1` gave HT1080 IDH1KD tx 2%, HT1080NT lethal 0%, DT40 TDP1 CPT 4%, KB-3-1 cytotox inactive, KB-V1 MDR tox inactive and DT40 TDP1 no CPT -14%.

Compound activity as filed in PubChem.
